Test results reported in PubChem BioAssay (NCI).
The panel holds about 83,000 compounds, 20% with a hit somewhere; the sample as a whole holds those more often.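 Assay: single dose, 48 h. Readout: percent growth (0 = no net growth; negative = cell death). Active: <10.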 Values without a mark were called inactive. Active and inactive are the calls of the source.

Assays:
Assay in all cases: NCI-60 one-dose screen, 48 h (100 = growth as untreated, 0 = no growth, -100 = all killed)
Conditions in all cases: 10 µM
NCI-H522 lung = tested on: NCI-H522 lung
RXF 393 renal = tested on: RXF 393 renal
M14 melanoma = tested on: M14 melanoma
SK-MEL-5 melanoma = tested on: SK-MEL-5 melanoma
UO-31 renal = tested on: UO-31 renal
CCRF-CEM leukemia = tested on: CCRF-CEM leukemia
T-47D breast = tested on: T-47D breast
BT-549 breast = tested on: BT-549 breast
MDA-MB-435 melanoma = tested on: MDA-MB-435 melanoma
SW-620 colon = tested on: SW-620 colon
MCF7 breast = tested on: MCF7 breast
HCT-116 colon = tested on: HCT-116 colon
HCC-2998 colon = tested on: HCC-2998 colon
EKVX NSCLC = tested on: EKVX NSCLC
OVCAR-4 ovarian = tested on: OVCAR-4 ovarian
HOP-92 NSCLC = tested on: HOP-92 NSCLC
KM12 colon = tested on: KM12 colon

SMILES: O=C(Nc1ccc(Oc2ncnc3scc(Nc4n[nH]c(=S)s4)c23)cc1)C1(C(=O)Nc2cccc(C(F)(F)F)c2)CC1
- growth (NCI-H522 lung): 94.1%
- growth (RXF 393 renal): 118%
- growth (M14 melanoma): 103%
- growth (SK-MEL-5 melanoma): 95%
- growth (UO-31 renal): 69.4%
- growth (CCRF-CEM leukemia): 111%
- growth (T-47D breast): 86.7%
- growth (BT-549 breast): 96.1%
- growth (MDA-MB-435 melanoma): 105%
- growth (SW-620 colon): 103%
- growth (MCF7 breast): 23.3%
- growth (HCT-116 colon): 99.7%
- growth (HCC-2998 colon): 107%

SMILES: Cc1ccc(COc2ccc(NC(=O)Nc3ccc(Cl)c(C(F)(F)F)c3)cc2)cc1
- growth (RXF 393 renal): 75.5%
- growth (SK-MEL-5 melanoma): 79.9%
- growth (EKVX NSCLC): 63.1%
- growth (CCRF-CEM leukemia): 60.7%
- growth (OVCAR-4 ovarian): 66.4%
- growth (T-47D breast): 33.7%
- growth (BT-549 breast): 74.4%
- growth (MDA-MB-435 melanoma): 86.1%
- growth (SW-620 colon): 86.5%
- growth (HCT-116 colon): 69.7%
- growth (HCC-2998 colon): 83.7%

SMILES: COc1cc(-c2nc3ccc(C)cc3[nH]2)ccc1OCc1nnc(-c2ccccc2Br)o1
- growth (HOP-92 NSCLC): 84.3%
- growth (RXF 393 renal): 1.93% (active)
- growth (M14 melanoma): 71.2%
- growth (SK-MEL-5 melanoma): 41.1%
- growth (CCRF-CEM leukemia): 19.4%
- growth (T-47D breast): 28%
- growth (BT-549 breast): 55.7%
- growth (MDA-MB-435 melanoma): 85.4%
- growth (SW-620 colon): 91.9%
- growth (MCF7 breast): 44.4%
- growth (HCT-116 colon): 61%
- growth (HCC-2998 colon): 77.2%
- growth (KM12 colon): 65.9%

SMILES: COc1cc(C2CC(c3ccc(Oc4ccc(Cl)cc4)cc3)=NN2c2nc(-c3ccc(Cl)cc3)c(C#N)c(N3CCOCC3)n2)cc(OC)c1OC (centres undefined)
- growth (NCI-H522 lung): 92.4%
- growth (RXF 393 renal): 107%
- growth (M14 melanoma): 99%
- growth (SK-MEL-5 melanoma): 97.8%
- growth (CCRF-CEM leukemia): 111%
- growth (T-47D breast): 91.8%
- growth (BT-549 breast): 116%
- growth (MDA-MB-435 melanoma): 94.2%
- growth (SW-620 colon): 101%
- growth (HCT-116 colon): 106%
- growth (HCC-2998 colon): 100%
- growth (KM12 colon): 101%
